Compound activity: PubChem BioAssay, National Center for Advancing Translational Sciences (NCATS)
PNC assembly inh: perinucleolar compartment assembly inhibition; PC3M PTB-GFP, PNC prevalence imaging, 16 h; active compounds read low; activity change (PNC), negative = inhibition, % at 10 µM; 140,000 tested, 3.1% active; AID 2417;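 active means readout at or below -70, meaning at least 70% loss of cells showing the perinucleolar compartment, a nuclear body marking cancer cells; inconclusive means readout between -30 and a set limit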;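 further: plate controls were DMSO wells for no effect and camptothecin positive control wells for full effect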
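Compounds are pinned in duplicate onto adhered PC3M cells stably expressing GFP-tagged PTB and incubated 16 h at 37 C. Cells are then fixed, nuclei stained with Hoechst, and PNC-positive cells counted.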
Tau fluor cs: counter-screen for tau fibril formation inhibitors; Potency, µM (titrated, usually from 57.7 µM), inactives show at the highest dose activity change, negative = decrease; tau K18 P301L Alexa594 fluorescence, heparin fibrillization; 280,000 tested, 0.93% active; further: potency means the concentration at half of the fitted maximal effect; nearly all actives have a fitted effect of over 55% in size
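Human K18 P301L tau (15 uM unlabeled plus 0.24 uM Alexa 594-labeled, final) in 100 mM sodium acetate pH 7 was mixed with compound and 20 uM heparin and incubated 6 hr at 37 C.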
Tau fibril FP: blocks human tau fibril formation measured by polarization | Potency, µM (series often up to 57.7 µM), for the others: at the highest dose activity, negative = inhibition, usual class: inhibitors | K18 P301L tau heparin fibrillization, Alexa594 FP, 6 h | AID 1468 | 280,000 tested, 0.39% active; further: potency means the concentration at half of the fitted maximal effect; nearly all actives have a fitted effect of over 55% in size
Target sequence (P10636 561-689 P618L limits assumed): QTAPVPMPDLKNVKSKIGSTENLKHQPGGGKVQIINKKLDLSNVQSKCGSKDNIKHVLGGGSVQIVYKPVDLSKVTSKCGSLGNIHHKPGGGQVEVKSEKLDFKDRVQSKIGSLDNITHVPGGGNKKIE
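K18 P301L tau (15 uM unlabeled/0.24 uM Alexa 594-labeled, final) + compound + heparin 20 uM final; 100 mM NaOAc pH 7; 6 hr 37 C; ThT 30 uM final added, 1 hr RT; FP ex 555/em 632 nm.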
TRb-SRC2 inh: inhibitors of human thyroid hormone receptor beta-SRC2 interaction; P10828; TRbeta-SRC2 peptide binding, fluorescence polarization; receptor liganded with 1 µM T3; 280,000 tested, 0.065% active; Potency, µM (top dose mostly 106 µM), without a hit: at the highest dose activity change, negative = inhibition, most hits filed as inhibitors;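 further: potency means the concentration at half of the fitted maximal effect; plate controls were bound peptide for no effect and peptide without receptor for full effect; nearly all actives have a fitted effect of over 50% in size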
Target sequence (P10828 whole entry, looked up): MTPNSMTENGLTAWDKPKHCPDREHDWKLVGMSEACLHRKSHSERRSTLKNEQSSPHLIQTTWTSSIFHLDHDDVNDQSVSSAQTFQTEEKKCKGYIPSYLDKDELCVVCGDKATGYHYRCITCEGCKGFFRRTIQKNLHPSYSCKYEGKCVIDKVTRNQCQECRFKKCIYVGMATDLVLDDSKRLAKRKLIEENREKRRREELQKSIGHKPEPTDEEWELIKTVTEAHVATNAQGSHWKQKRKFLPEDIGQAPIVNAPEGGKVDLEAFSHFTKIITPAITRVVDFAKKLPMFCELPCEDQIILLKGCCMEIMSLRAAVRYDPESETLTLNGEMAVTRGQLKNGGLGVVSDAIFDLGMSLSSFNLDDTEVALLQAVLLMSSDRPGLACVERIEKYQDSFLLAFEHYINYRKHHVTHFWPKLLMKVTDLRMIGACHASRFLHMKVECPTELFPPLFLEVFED
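TRb LBD 0.6 uM + Texas Red SRC2 peptide 20 nM, 1 uM T3, Tris buffer w/ 5% DMSO; compound pinned, 5 h RT; FP read ex 555/em 632; normalized to unbound and bound controls.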
Tau ThT inhib: inhibitors of human tau fibril formation, thioflavin T binding. recombinant tau K18 P301L (four-repeat tau fragment), heparin-induced fibrillization, ThT fluorescence. Potency, µM (top dose mostly 57.4 µM), for the others: top-dose activity, negative = inhibition, usual class: inhibitors. 270,000 tested, 2.1% active. AID 1460; further: potency means the concentration at half of the fitted maximal effect; nearly all actives have a fitted effect of over 55% in size
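K18 P301L tau (15 uM + 0.24 uM Alexa 594-tagged), heparin 20 uM, NaOAc pH 7, 6 h 37 C; ThT 30 uM, 1 h RT, ex 450/em 510 nm.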
TexasRed fluor: Texas Red fluorescence interference in TRb-SRC2 counter-screen; TRb/SRC2 Texas Red total fluorescence interference; Potency, µM (highest dose often 106 µM), inactives show at the top dose fluorescence change, negative = quenching; 280,000 tested, 0.29% active; active means well fitted curve in either direction with a large enough effect; inconclusive means small, poorly fitted or top-dose-only effect; further: potency means the concentration at half of the fitted maximal effect
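Human TRb ligand-binding domain at 0.6 uM with 20 nM Texas Red SRC2 peptide in Tris buffer containing 1 uM T3 and 5% DMSO, incubated with compound 5 h at ambient temperature. Total fluorescence (555/632 nm) calculated as parallel + 2 × perpendicular.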
Active calls of the source: *; [ ] = dose if it differs, or a comment. Rows were chosen to be rich in hits. Some 4.6% of all compounds tested hit in one or more screens of this group. Unless noted, the call rests on the fitted dose curve; in most records, active means well fitted curve in the direction sought with a large enough effect; inconclusive means small, poorly fitted or top-dose-only effect, or another doubt; inactive means no such curve, though single readings can be large; an effect the other way counts as inactive or inconclusive. Unless noted, on the % scale 0 is the no-effect control and ±100 the full control effect.

How did Cc1ccc(OCc2nc(-c3ccc(Cl)cc3)n[nH]2)cc1 do in these assays?
PNC assembly inh: -19; Tau fluor cs: -23%; Tau fibril FP: -14%; TRb-SRC2 inh: 1%; Tau ThT inhib: -24%; TexasRed fluor: 2%

How did COc1cc(O)c(C(=O)/C=C/c2ccc(O)c(OC)c2)c(OC)c1 do in these assays?
Tau fluor cs: -29%; Tau fibril FP: 1%; TRb-SRC2 inh: -7%; Tau ThT inhib: 1.8µM*; TexasRed fluor: -2%

Results for Cc1ccc(Cn2c(CNC(=O)c3ccccc3Br)nc3cccnc32)cc1 ?
Tau fluor cs: -9%; Tau fibril FP: 6%; TRb-SRC2 inh: -11%; Tau ThT inhib: -3%; TexasRed fluor: 0.01µM*[quencher]

What do the screens show for `COC(=O)c1sc(C(=O)OC)c(C(=O)OC)c1C(=O)OC`?
PNC assembly inh: 24; Tau fluor cs: 2%; Tau fibril FP: -4%; TRb-SRC2 inh: 9%; Tau ThT inhib: -5%; TexasRed fluor: -4%

Results for NC(=O)CC(NC(=O)Cc1cccc2ccccc12)c1ccc(N2CCc3ccccc3C2)c([N+](=O)[O-])c1 (stereo not drawn) ?
Tau fluor cs: inconclusive; Tau fibril FP: -2%; TRb-SRC2 inh: -3%; Tau ThT inhib: 11µM*; TexasRed fluor: -1%

How did COc1cccc(/C=N/NC(=O)c2oc3nc(-c4ccccc4)cc(-c4ccco4)c3c2N)c1 do in these assays?
Tau fluor cs: -14%; Tau fibril FP: 5%; TRb-SRC2 inh: -7%; Tau ThT inhib: inconclusive; TexasRed fluor: 0%

Results for CCCCN(CCCNC(=O)c1cc(Nc2ccc(OC)cc2)nc2ccccc12)Cc1ccccc1 ?
Tau fluor cs: 4µM*[quencher]; Tau fibril FP: 5%; TRb-SRC2 inh: -10%; Tau ThT inhib: -15%; TexasRed fluor: 0%

How did COc1ccc(NC(=O)c2ccc(-c3ccc([N+](=O)[O-])cc3)o2)cc1 do in these assays?
Tau fluor cs: inconclusive; Tau fibril FP: 12%; TRb-SRC2 inh: inconclusive; Tau ThT inhib: 1.3µM*; TexasRed fluor: 32µM*[quencher]

Results for CCOC(=O)c1cn(CC)c2ccc(S(=O)(=O)N3CC(C)CC(C)C3)cc2c1=O (stereo not drawn) ?
PNC assembly inh: 24; Tau fluor cs: -22%; Tau fibril FP: -12%; TRb-SRC2 inh: inconclusive; Tau ThT inhib: inconclusive; TexasRed fluor: 45µM*[fluorescent]

What do the screens show for `COc1ccc(OC)c(-c2cc(C(=O)Nc3c(C)nn(Cc4ccc(Cl)cc4)c3C)no2)c1`?
PNC assembly inh: -22; Tau fluor cs: -19%; Tau fibril FP: -3%; TRb-SRC2 inh: 0%; Tau ThT inhib: -10%; TexasRed fluor: 1%

How did Cc1nc(N)sc1-c1csc(Nc2ncccn2)n1 do in these assays?
Tau fluor cs: -29%; Tau fibril FP: 3%; TRb-SRC2 inh: 7%; Tau ThT inhib: 4µM*; TexasRed fluor: inconclusive

How did Cc1cc(N2CCOCC2)nc2ccc(NC(=S)NCc3ccc4c(c3)OCO4)cc12 do in these assays?
Tau fluor cs: 14µM*[quencher]; Tau fibril FP: inconclusive; TRb-SRC2 inh: 6%; Tau ThT inhib: inconclusive; TexasRed fluor: -1%

How did COC(=O)C(OC(=O)c1ccc(OC)cc1)C(=O)OC do in these assays?
PNC assembly inh: -100*; Tau fluor cs: -1%; Tau fibril FP: -2%; TRb-SRC2 inh: -2%; Tau ThT inhib: -3%; TexasRed fluor: -2%

What do the screens show for `Cc1cc(C)nc(NS(=O)(=O)c2ccc(NC(=O)c3cccs3)cc2)n1`?
PNC assembly inh: -29; Tau fluor cs: -7%; Tau fibril FP: 1%; TRb-SRC2 inh: 8%; Tau ThT inhib: -2%; TexasRed fluor: -1%

How did COc1ccc(CCNC(=O)c2nc3ncccn3n2)cc1OC do in these assays?
PNC assembly inh: -107*; Tau fluor cs: -1%; Tau fibril FP: 3%; TRb-SRC2 inh: 4%; Tau ThT inhib: 1%; TexasRed fluor: 1%

Results for O=C(Cn1cc(S(=O)(=O)N2CCN(c3ccccc3F)CC2)c2ccccc2c1=O)Nc1cccc(C(F)(F)F)c1 ?
Tau fluor cs: -25%; Tau fibril FP: 14µM*; TRb-SRC2 inh: 6%; Tau ThT inhib: 4%; TexasRed fluor: -1%

How did CCN1C(=O)/C(=C\c2cccs2)C(C(=O)OC)=C1C do in these assays?
PNC assembly inh: 10; Tau fluor cs: -17%; Tau fibril FP: -5%; TRb-SRC2 inh: 2%; Tau ThT inhib: inconclusive; TexasRed fluor: -2%

What do the screens show for `Cc1cc(/C=N/n2c(COc3ccccc3)nc3ccccc3c2=O)c(O)c([N+](=O)[O-])c1`?
PNC assembly inh: 22; Tau fluor cs: inconclusive; Tau fibril FP: 14%; TRb-SRC2 inh: 9%; Tau ThT inhib: 11µM*; TexasRed fluor: -7%

Results for O=C(/C=C/c1ccc(S(=O)(=O)NCc2ccco2)cc1)NCc1ccccc1Cl ?
PNC assembly inh: -25; Tau fluor cs: -24%; Tau fibril FP: 4%; TRb-SRC2 inh: -2%; Tau ThT inhib: -10%; TexasRed fluor: 5%

Results for COc1cccc2cc(-c3csc(CCn4nc(C)cc4C)n3)c(=O)oc12 ?
PNC assembly inh: -18; Tau fluor cs: -16%; Tau fibril FP: 5%; TRb-SRC2 inh: 4%; Tau ThT inhib: inconclusive; TexasRed fluor: -2%

Results for Cc1ocnc1C(=O)Nc1ccc(Cl)cc1 ?
PNC assembly inh: 21; Tau fluor cs: -11%; Tau fibril FP: 2%; TRb-SRC2 inh: 0%; Tau ThT inhib: -9%; TexasRed fluor: 0%

Results for COc1ccccc1Nc1nc(-c2cccc([N+](=O)[O-])c2)cs1 ?
Tau fluor cs: 14µM*[quencher]; Tau fibril FP: 1%; TRb-SRC2 inh: -5%; Tau ThT inhib: inconclusive; TexasRed fluor: -6%

Results for CC1CCN(C(=O)CN2C(=O)c3cccc4cccc(c34)C2=O)CC1 ?
Tau fluor cs: -1%; Tau fibril FP: inconclusive; TRb-SRC2 inh: -5%; Tau ThT inhib: -3%; TexasRed fluor: 0%

What do the screens show for `Fc1ccccc1-n1ncc2c1ncn1nc(COc3ccc(Cl)cc3)nc21`?
Tau fluor cs: 2%; Tau fibril FP: inconclusive; TRb-SRC2 inh: -5%; Tau ThT inhib: inconclusive; TexasRed fluor: 4%

How did O=[N+]([O-])c1cc(C=Nc2ccc3ccccc3c2)ccc1Br do in these assays?
PNC assembly inh: 4; Tau fluor cs: -27%; Tau fibril FP: 4%; TRb-SRC2 inh: 11%; Tau ThT inhib: inconclusive; TexasRed fluor: -20%
